# Data taken from the supplement of paper PMC8728848.
# Many of the other results were omitted from the sample, so the strongest signals are more common in it than they were.
# B1: PpFlo1 (Pichia pastoris) (protein)
# chain: MGSSHHHHHHSSGLVPRGSHMQESGDGDISDSAYACDIDATRYDGFNATIYEFQPGDGRLTRDPVFMSTGYLNRTQLHSITGVTDPGFSIYTPGVPTTTLYGIPNVNWENLLLELKGYFRAEVSGDYGLSLRNIDDSAILFFGKETAFQCCNENSISNEASTDYSLFTIFRQEGDETTNLDSFTYTQYLEAGKYYPVRTFFVNIERHAVFNFTMTLPDGTELTDFHNYIYQFGALDEEQCQA
# What was measured:
# Experiment in all cases: glycan array binding signal (z-score within array); higher = stronger binding
# Conditions in all cases: glycan notation: IUPAC condensed, linker removed
# [1] = target: Fuc(a1-2)Gal(b1-3)GalNAc(b1-3)Gal
# Method in brief: (§1)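 Negative Z-scores can be read as non-binding. The Z-score is calculated within each array and then averaged across arrays of one protein sequence at different concentrations or buffers and across linkers. Arrays, 3228 in all, were curated from the Consortium for Functional Glycomics database and kept only where the protein sequence was available.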
# Fuc(a1-2)Gal(b1-4)Glc6S = target: Fuc(a1-2)Gal(b1-4)Glc6S
# Method in brief: as §1
# [2] = target: Fuc(a1-2)Gal(b1-4)GlcNAc(b1-3)GalNAc
# Method in brief: as §1
# [3] = target: Fuc(a1-2)Gal(b1-4)[Fuc(a1-3)]GlcNAc(b1-2)Man(a1-3)[Fuc(a1-2)Gal(b1-4)[Fuc(a1-3)]GlcNAc(b1-2)Man(a1-6)]Man(b1-4)GlcNAc(b1-4)[Fuc(a1-6)]GlcNAc
# Method in brief: as §1
# [4] = target: Fuc(a1-2)Gal(b1-4)[Fuc(a1-3)]GlcNAc(b1-3)Gal(b1-4)[Fuc(a1-3)]GlcNAc(b1-3)Gal(b1-4)[Fuc(a1-3)]GlcNAc
# Method in brief: as §1
# [5] = target: Fuc(a1-2)Gal(b1-4)[Fuc(a1-3)]GlcNAc(b1-3)[Neu5Ac(a2-6)Gal(b1-4)GlcNAc(b1-6)]Gal(b1-4)Glc
# Method in brief: as §1
# [6] = target: Fuc(a1-2)[Gal(a1-3)]Gal(b1-4)GlcNAc(b1-6)GalNAc
# Method in brief: as §1
# [7] = target: Fuc(a1-2)[Gal(a1-3)]Gal(b1-4)[Fuc(a1-3)]GlcNAc(b1-3)GalNAc
# Method in brief: as §1
# [8] = target: Fuc(a1-2)[GalNAc(a1-3)]Gal(b1-3)GalNAc(b1-3)Gal(a1-4)Gal(b1-4)Glc
# Method in brief: as §1
# [9] = target: Fuc(a1-2)[GalNAc(a1-3)]Gal(b1-3)GlcNAc(b1-3)GalNAc
# Method in brief: as §1
# [10] = target: Fuc(a1-2)[GalNAc(a1-3)]Gal(b1-4)GlcNAc(b1-2)Man(a1-3)[Fuc(a1-2)[GalNAc(a1-3)]Gal(b1-4)GlcNAc(b1-2)Man(a1-6)]Man(b1-4)GlcNAc(b1-4)GlcNAc
# Method in brief: as §1
# [11] = target: Fuc(a1-2)[GalNAc(a1-3)]Gal(b1-4)[Fuc(a1-3)]GlcNAc(b1-3)GalNAc
# Method in brief: as §1
# [12] = target: Fuc(a1-3)[Gal(b1-4)]GlcNAc(b1-6)[Neu5Ac(a2-3)Gal(b1-3)]GalNAc
# Method in brief: as §1
# [13] = target: Gal(a1-4)Gal(b1-4)GlcNAc(b1-3)Gal(b1-4)Glc
# Method in brief: as §1
# Gal(b1-3)Gal = target: Gal(b1-3)Gal
# Method in brief: as §1
# [14] = target: Gal(b1-3)GalNAc(a1-3)[Fuc(a1-2)]Gal(b1-4)Glc
# Method in brief: as §1
# [15] = target: Gal(b1-3)GalNAc(b1-4)Gal(b1-4)Glc
# Method in brief: as §1
# [16] = target: Gal(b1-3)GlcNAc(a1-3)Gal(b1-4)GlcNAc
# Method in brief: as §1
# [17] = target: Gal(b1-3)[Neu5Ac(a2-6)]GlcNAc(b1-4)Gal(b1-4)Glc
# Method in brief: as §1
# [18] = target: Gal(b1-4)GlcNAc(b1-2)Man(a1-3)[Gal(b1-4)GlcNAc(b1-2)Man(a1-6)]Man(b1-4)GlcNAc(b1-4)[Fuc(a1-6)]GlcNAc
# Method in brief: as §1
# [19] = target: Gal(b1-4)GlcNAc(b1-2)Man(a1-3)[Gal(b1-4)GlcNAc(b1-2)Man(a1-6)][Gal(b1-4)GlcNAc(b1-4)]Man(b1-4)GlcNAc(b1-4)[Fuc(a1-6)]GlcNAc
# Method in brief: as §1
# [20] = target: Gal(b1-4)GlcNAc(b1-2)Man(a1-3)[GlcNAc(b1-4)][Gal(b1-4)GlcNAc(b1-2)Man(a1-6)]Man(b1-4)GlcNAc(b1-4)GlcNAc
# Method in brief: as §1
# [21] = target: Gal(b1-4)GlcNAc(b1-2)Man(a1-3)[Man(a1-6)]Man(b1-4)GlcNAc(b1-4)GlcNAc
# Method in brief: as §1
# [22] = target: Gal(b1-4)GlcNAc(b1-2)[Gal(b1-4)GlcNAc(b1-4)]Man(a1-3)[GlcNAc(b1-4)][Gal(b1-4)GlcNAc(b1-2)Man(a1-6)]Man(b1-4)GlcNAc(b1-4)GlcNAc
# Method in brief: as §1
# [23] = target: Gal(b1-4)GlcNAc(b1-3)Gal(b1-4)GlcNAc(b1-3)[Gal(b1-4)GlcNAc(b1-3)Gal(b1-4)GlcNAc(b1-6)]GalNAc
# Method in brief: as §1
# Gal3S6S(b1-4)GlcNAc6S = target: Gal3S6S(b1-4)GlcNAc6S
# Method in brief: as §1
# Gal6S(b1-3)GlcNAc6S = target: Gal6S(b1-3)GlcNAc6S
# Method in brief: as §1
# Gal6S(b1-4)GlcNAc6S = target: Gal6S(b1-4)GlcNAc6S
# Method in brief: as §1
# [24] = target: GalNAc(a1-3)GalNAc(b1-3)Gal(a1-4)Gal(b1-4)Glc
# Method in brief: as §1
# [25] = target: GalNAc(b1-4)GlcNAc(b1-2)Man
# Method in brief: as §1
# [26] = target: GlcA3S(b1-3)Gal(b1-4)GlcNAc(b1-3)Gal(b1-4)Glc
# Method in brief: as §1
binder,measurement,setting,value
B1,glycan array binding signal (z-score),[1],-0.068
same,glycan array binding signal (z-score),Fuc(a1-2)Gal(b1-4)Glc6S,-0.627
same,glycan array binding signal (z-score),[2],9.01
same,glycan array binding signal (z-score),[3],0.805
same,glycan array binding signal (z-score),[4],0.218
same,glycan array binding signal (z-score),[5],-0.279
same,glycan array binding signal (z-score),[6],-0.228
same,glycan array binding signal (z-score),[7],1.04
same,glycan array binding signal (z-score),[8],-0.244
same,glycan array binding signal (z-score),[9],3.23
same,glycan array binding signal (z-score),[10],2.04
same,glycan array binding signal (z-score),[11],7.08
same,glycan array binding signal (z-score),[12],3.09
same,glycan array binding signal (z-score),[13],-0.25
same,glycan array binding signal (z-score),Gal(b1-3)Gal,0.345
same,glycan array binding signal (z-score),[14],-0.55
same,glycan array binding signal (z-score),[15],3.27
same,glycan array binding signal (z-score),[16],-0.388
same,glycan array binding signal (z-score),[17],0.298
same,glycan array binding signal (z-score),[18],-0.323
same,glycan array binding signal (z-score),[19],0.235
same,glycan array binding signal (z-score),[20],-0.214
same,glycan array binding signal (z-score),[21],1.6
same,glycan array binding signal (z-score),[22],-0.266
same,glycan array binding signal (z-score),[23],0.345
same,glycan array binding signal (z-score),Gal3S6S(b1-4)GlcNAc6S,1.38
same,glycan array binding signal (z-score),Gal6S(b1-3)GlcNAc6S,2.66
same,glycan array binding signal (z-score),Gal6S(b1-4)GlcNAc6S,1.66
same,glycan array binding signal (z-score),[24],-0.647
same,glycan array binding signal (z-score),[25],-0.267
same,glycan array binding signal (z-score),[26],-0.4
